According to the OligoGym collection:

How the values were obtained:
Assay in all cases: pooled miR-30 sensor sort-seq; sequence = guide strand
Conditions in all cases: shRNA
CENPE = biological target: CENPE
CEP110 = biological target: CEP110
CENPO = biological target: CENPO
CEP55 = biological target: CEP55
CHCHD8 = biological target: CHCHD8
CHD2 = biological target: CHD2
CHEK1 = biological target: CHEK1
CHI3L1 = biological target: CHI3L1
CLDN16 = biological target: CLDN16
Further: reference of the scale not given here.

In the case of TTTGCTTGTATGTAGTTGCAAG, the sensor-assay potency score (higher = more potent) (CENPE) is reported as -0.96.

TAAACCAAAAACTTGCTCCTGA showed a sensor-assay potency score (higher = more potent) (CEP110) of 0.902.

Work on TTGAGTATCTATATTCATGTTA yielded a sensor-assay potency score (higher = more potent) (CENPE) of 0.243.

Sequence TATTTTTTGAAACTGAAGGAAG has a sensor-assay potency score (higher = more potent) (CENPO) of -1.18.

TTGCATTGCTGAAATGTCGTTA was tested, and the sensor-assay potency score (higher = more potent) (CEP110) was 0.524.

In the case of TTTCTTCATATTTTCTTCGAAA, the sensor-assay potency score (higher = more potent) (CEP55) is reported as -1.41.

In the case of TAAGCATTCAGGTACTCGCAGA, the sensor-assay potency score (higher = more potent) (CENPO) is reported as -0.982.

TTATGTTTAGACATCTGCCTTA was tested, and the sensor-assay potency score (higher = more potent) (CEP110) was 0.679.

In the case of TAGTCTACCACTCAACTGCTTG, the sensor-assay potency score (higher = more potent) (CEP110) is reported as -1.16.

TATTTCTCTGATGTGCTCCCAG showed a sensor-assay potency score (higher = more potent) (CENPO) of -0.111.

TTACTTGGTGGTTCTGTCGGTC showed a sensor-assay potency score (higher = more potent) (CENPE) of 0.00856.

Work on TTTATGCCTATCATCTTCCAGA yielded a sensor-assay potency score (higher = more potent) (CEP55) of -0.706.

Sequence TTGAAACTGAAGGAAGTCCCGA has a sensor-assay potency score (higher = more potent) (CENPO) of 0.077.

With TTTAGGTTTAGAAACCTCCTCA the sensor-assay potency score (higher = more potent) (CENPO) was 0.397.

Work on TTTCTTTCTGTCAAGAACTGGT yielded a sensor-assay potency score (higher = more potent) (CEP110) of -0.248.

In the case of TAGGTTTAGAAACCTCCTCAGC, the sensor-assay potency score (higher = more potent) (CENPO) is reported as -1.26.

TTCTTTTTCTCTAACTCTCGGA gave a sensor-assay potency score (higher = more potent) (CEP110) of -0.414.

For TTTTCTTCGAAATTCACTCAGT, the sensor-assay potency score (higher = more potent) (CEP55) was 0.403.

Work on TTTATCAACAGTTTCTTTGTGT yielded a sensor-assay potency score (higher = more potent) (CENPE) of 1.24.

TTGCTCATTGATCTCCACTGTT was tested, and the sensor-assay potency score (higher = more potent) (CENPO) was -0.258.

TTTATGGTCTTGATAGTCCAAA was tested, and the sensor-assay potency score (higher = more potent) (CEP110) was -1.01.

Work on TTGAAGAACTTCTTGCAGCCTC yielded a sensor-assay potency score (higher = more potent) (CENPE) of 0.172.

TAGCTGTTCATTTTGCTGCTTT showed a sensor-assay potency score (higher = more potent) (CENPE) of -0.023.

In the case of TTGACATCTTTTTTTAACGTAA, the sensor-assay potency score (higher = more potent) (CENPE) is reported as -0.388.

Work on TCTTTGTGAATACAACAGCTGA yielded a sensor-assay potency score (higher = more potent) (CEP55) of -0.875.

TTGTAGTCTACCACTCAACTGC gave a sensor-assay potency score (higher = more potent) (CEP110) of 0.0361.

For TAACAGATTATTGTCATCCTGC, the sensor-assay potency score (higher = more potent) (CEP110) was 0.569.

For TTTTGCAGCTATCTCTTCCAGG, the sensor-assay potency score (higher = more potent) (CENPO) was 0.117.

Work on TTATACAGCAATCTAGCACAGA yielded a sensor-assay potency score (higher = more potent) (CENPO) of -0.484.

In the case of TTCTTCTTGCTGCTTTAGCAGA, the sensor-assay potency score (higher = more potent) (CEP55) is reported as -1.21.

For TTGATCTCCACTGTTTGGTTGG, the sensor-assay potency score (higher = more potent) (CENPO) was 0.162.

TTTCTGTATGACAAGGTCCACA was tested, and the sensor-assay potency score (higher = more potent) (CENPO) was -1.24.

TAGTAGTCTCAGTAGACGCTGC showed a sensor-assay potency score (higher = more potent) (CEP55) of -0.26.

Sequence TTGAGTGTCTCCTCTACTCTTC has a sensor-assay potency score (higher = more potent) (CENPE) of -0.033.

Sequence TAAATTGTGAACTTCTTTTTGG has a sensor-assay potency score (higher = more potent) (CEP55) of -0.104.

With TTATTTTTTGAAACTGAAGGAA the sensor-assay potency score (higher = more potent) (CENPO) was -0.369.

Sequence TTTCTCAATTTCTAGGACCTGT has a sensor-assay potency score (higher = more potent) (CEP110) of -0.0728.

TTCATCTGCAATCTCAACTTGC was tested, and the sensor-assay potency score (higher = more potent) (CEP110) was 0.351.

TATAGTACCATTGTAGCCTTGT showed a sensor-assay potency score (higher = more potent) (CENPE) of 0.768.

TAGTTGTATAGCTTCTTCCAGT showed a sensor-assay potency score (higher = more potent) (CEP110) of -0.43.

TATGACAGCTGTTTGTGCCAGT gave a sensor-assay potency score (higher = more potent) (CHCHD8) of 0.271.

With TATTACTCTTTCTACTATCTGA the sensor-assay potency score (higher = more potent) (CHD2) was 0.18.

With TTTAAAGCTACAAATCGTGGTC the sensor-assay potency score (higher = more potent) (CHD2) was 0.518.

Work on TCTTCCTCTATAATCTTGCTGG yielded a sensor-assay potency score (higher = more potent) (CHCHD8) of -0.27.

TTTCTTATGAGCCATCTTGTAT gave a sensor-assay potency score (higher = more potent) (CHD2) of -1.08.

TCGTCTTTCTTCACCCGTTGGG gave a sensor-assay potency score (higher = more potent) (CHCHD8) of -0.227.

Sequence TTGTTCTTGCCTCCTCTGCAGC has a sensor-assay potency score (higher = more potent) (CHCHD8) of -1.04.

TTTTCTGGTTTAATATCCCTGT gave a sensor-assay potency score (higher = more potent) (CHEK1) of 0.0757.

TGCATTGCTGACACACAGCTGT was tested, and the sensor-assay potency score (higher = more potent) (CHD2) was -0.311.

Sequence TTCTTCTTGAGACCTTTTCTTA has a sensor-assay potency score (higher = more potent) (CHD2) of -0.844.

TCATGCAATCCTTGAACGCCTG was tested, and the sensor-assay potency score (higher = more potent) (CHCHD8) was -0.766.

Work on TTGTTTTCCAGGATCGTCCGGC yielded a sensor-assay potency score (higher = more potent) (CHD2) of -0.196.

TTTTGCACCAGGAATGAGCTAG showed a sensor-assay potency score (higher = more potent) (CHD2) of 0.429.

TTCTTCACCCGTTGGGTCCAGG showed a sensor-assay potency score (higher = more potent) (CHCHD8) of -0.933.

For TTCAACAAGTAATCCGCTCGGG, the sensor-assay potency score (higher = more potent) (CHD2) was 0.35.

TTCCTCTATAATCTTGCTGGGT showed a sensor-assay potency score (higher = more potent) (CHCHD8) of -1.07.

TTTATCTGTCTCCACCGGCAGA was tested, and the sensor-assay potency score (higher = more potent) (CHD2) was -1.04.

Sequence TTGCCGCCAGTCCTGGTGCTGG has a sensor-assay potency score (higher = more potent) (CHCHD8) of -1.88.

Sequence ATCGTCTTTCTTCACCCGTTGG has a sensor-assay potency score (higher = more potent) (CHCHD8) of -0.879.

TTGCACTTGTTGACACTTCATT showed a sensor-assay potency score (higher = more potent) (CHD2) of -0.8.

Work on TTCTTCACATCAGCTATCCGTT yielded a sensor-assay potency score (higher = more potent) (CHD2) of -0.528.

TAAACTGTGATAGAAGTTCATC was tested, and the sensor-assay potency score (higher = more potent) (CHD2) was -0.983.

In the case of ATAAATTTCTTCTAGCTCCTTC, the sensor-assay potency score (higher = more potent) (CHD2) is reported as 1.15.

For TTTATTGATACAGATCTCTTTC, the sensor-assay potency score (higher = more potent) (CHEK1) was 0.115.

For TTGCCTCCTCTGCAGCTCCTCT, the sensor-assay potency score (higher = more potent) (CHCHD8) was -1.69.

Sequence TTGATTGTTGGACCTCTCCTTT has a sensor-assay potency score (higher = more potent) (CHD2) of -0.473.

With TTCTTGCCTCCTCTGCAGCTCC the sensor-assay potency score (higher = more potent) (CHCHD8) was -1.23.

TAAGCCTTGATGAACCTTCGGA was tested, and the sensor-assay potency score (higher = more potent) (CHD2) was 0.0623.

In the case of TCATCGTCTTTCTTCACCCGTT, the sensor-assay potency score (higher = more potent) (CHCHD8) is reported as -0.24.

Sequence TTATAAGCCTTGATGAACCTTC has a sensor-assay potency score (higher = more potent) (CHD2) of 0.197.

In the case of TTCAGGAACTACTATTTGCAGT, the sensor-assay potency score (higher = more potent) (CHEK1) is reported as -0.581.

TCAACAAGTAATCCGCTCGGGT showed a sensor-assay potency score (higher = more potent) (CHD2) of -0.663.

In the case of TTCTTCTAGCTCCTTCTGCCGC, the sensor-assay potency score (higher = more potent) (CHD2) is reported as -0.813.

With TTCCTTAATATTAAATCGCGAT the sensor-assay potency score (higher = more potent) (CHD2) was -0.656.

TAGCACCTTATGAAGACTCTGG was tested, and the sensor-assay potency score (higher = more potent) (CHD2) was -0.21.

For TTCTGGTTTAATATCCCTGTGA, the sensor-assay potency score (higher = more potent) (CHEK1) was -0.58.

TAACCTGATTCATACAACTTTT gave a sensor-assay potency score (higher = more potent) (CHEK1) of -1.09.

TTTCCAGTCAGAATACTCCTGA showed a sensor-assay potency score (higher = more potent) (CHEK1) of -0.0829.

TTTCATTGGACTTTTTTCCAAG gave a sensor-assay potency score (higher = more potent) (CHD2) of -0.762.

TGACACTTCATTCTCTCTCGTT was tested, and the sensor-assay potency score (higher = more potent) (CHD2) was -0.0754.

With TTATCTGTGTGGAAAGAGCGGT the sensor-assay potency score (higher = more potent) (CHD2) was -0.167.

For TTCCTTTATAAATTCGGCCTTC, the sensor-assay potency score (higher = more potent) (CHI3L1) was -0.526.

With TTTGACGCTTTCCTGGTCGTCG the sensor-assay potency score (higher = more potent) (CHI3L1) was -0.339.

TTTGTGACGCATTCCCACCAGA gave a sensor-assay potency score (higher = more potent) (CLDN16) of -0.822.
